The record followed here is PubChem BioAssay AID651821 (The Scripps Research Institute Molecular Screening Center, 2012).

Hit rate of the full screen: of about 370,000 compounds, about 4,700 (1.3%) were called active. Only a selection was taken, and actives are over-represented in it overall. Unmarked numbers belong to inactive results.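 How the source made its calls: active means inhibition above the plate cutoff, the mean of all test compounds on that plate plus 3 SD (cut at about 35% in these data); inactive means the rest.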

This assay is described as follows: small molecules binding CAG repeat RNA – biochemical, fluorescence, primary screen (AID 651821).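 Further: 0% = DMSO alone and 100% = 100 µM mitoxantrone as full dye displacement; higher means more dye released from RNA so lower well fluorescence.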 Conditions: r(CAG) RNA repeat, TO-PRO-1 dye displacement fluorescence; at 3 µM; active compounds read high.
As for `Cc1cc(C(=O)N/N=C/c2ccc(O)c([N+](=O)[O-])c2)c(C)n1-c1ccc(F)cc1`, the inhibition is 40.9% (active).
In the case of `Cc1ccc(-c2nc(C3CCCN(S(=O)(=O)c4ccc(Br)s4)C3)no2)cc1` (centres undefined) it was 5.63%.
Then `CN(CCO)c1cccc2c1S(=O)(=O)N(Cc1cn(Cc3ccc(C(F)(F)F)cc3)nn1)Cc1ccccc1O2`, with -1.07%; and `Cc1cc(C)c2nc(-c3cccnc3)cc(C(=O)Nc3ccc(S(=O)(=O)Nc4onc(C)c4C)cc3)c2c1`, with 80.4% (active); and `COc1ccc(CCNC(=O)COC(=O)c2cc(=O)c3ccccc3o2)cc1`, with 0.17%.
In the case of `COc1cc(/C=C/C(=O)O)cc(S(=O)(=O)Nc2ccccc2C(=O)NCCc2ccccc2)c1OC` it was 31.7%; in that of `O=C(Nc1cc(S(=O)(=O)Nc2ccc(Cl)cc2)ccc1O)c1ccc(F)cc1F`, 22.4%; in that of `CC(NCc1ccco1)C(=O)N1CCCCC1` (centres undefined), 2.88%.
Take `CC(=O)C1=C(C)N(Cc2ccccc2)C(=S)NC1c1cccc(Br)c1` (centres undefined): the inhibition is 3.69%.
Turning to `C=C(C)C1CC23C(=O)C4(C(=O)c5ccccc5)C[C@@]5(C)CCC(CC2C1(C)C)(C4=O)C35OC` (some centres undefined), the inhibition is 8.07%.
`CCOC(=O)C(NC(=O)CC(C)C)(Nc1sc2c(c1C(N)=O)CCCC2)C(F)(F)F` (centres undefined): the inhibition was -6.2%.
Then `Cc1c(C)c2c(OCC(=O)N[C@@H](C(=O)O)c3ccccc3)cc3c(c2oc1=O)CCC(C)(C)O3`, with 41.1% (active); and `COc1ccc(CN2C(CC(=O)Nc3cccnc3)c3ccc(C(F)(F)F)cc3S2(=O)=O)cc1` (centres undefined), with 1.65%.
In the case of `Nc1cccc(-c2cncc(N3CCN(Cc4ccccn4)CC3)n2)c1` it was 2.15%; in that of `CC(=O)O[C@@]1(C(C)=O)CCC2[C@H]3C=C(C)C4=CC(=O)CC[C@@]4(C)C3CC[C@]21C` (some centres undefined), 1.96%; in that of `COc1ccc(CNS(=O)(=O)c2cc(-c3cc(C)no3)ccc2C(C)C)cc1`, 1.21%.
In the case of `O=C(C(=O)N1CCC(CNS(=O)(=O)Cc2ccccc2)CC1)c1cc2ccccc2o1` it was 3.81%; in that of `COc1ccc(N2CCN(CCNS(=O)(=O)c3ccc(Cl)s3)CC2)cc1`, -0.11%; in that of `O=C(O)c1ccc(/C=C2\SC(=S)N(NC(=O)c3ccc(Br)cc3)C2=O)cc1`, 34.9% (active).
`COc1cccc(CNC(=O)C2CCCN(c3nc4ccccc4o3)C2)c1OC` (centres undefined): the inhibition is 4.36%.
Then `O=C1c2ccccc2NC(c2ccccc2O)N1NS(=O)(=O)c1ccccc1` (centres undefined), with 2.81%; and `Cc1ccc(NC(=O)CSc2nc(CSc3ccc(C)cc3)cc(=O)[nH]2)cc1`, with 45.1% (active); and `CC1(C(=O)NS(=O)(=O)c2ccc(C#N)cc2)CCN1C(=O)CC1CCCC1` (centres undefined), with 1.94%.
Then `CCOC(=O)c1ccc(N/C(=N/S(=O)(=O)c2ccccc2)c2ccccc2)cc1`, with 0.82%; and `CC1(Cc2cccc(C#N)c2)C(=O)Nc2ccc(-c3cccc(C(F)(F)F)c3)cc21` (centres undefined), with 2.77%; and `O=C(c1ccc2c(c1)OCO2)N1CCNc2ccccc2C1`, with 2.38%.
Then `COC(=O)[C@]12C[C@H](CC(=O)N3CCN(C(=O)C4CC4)CC3)C(=O)N(CCC3=CCCCC3)C1=C[C@H](C(C)C)O[C@@H]2C1CC1`, with 3.85%.
Consider `O=S(=O)(Nc1ccc(OC(F)(F)F)cc1)c1cccc2nonc12`, for which the inhibition is 3.85%.
In the case of `O=C(N[C@H](Cc1ccccc1)C(=O)N1CCCN(Cc2cccs2)CC1)[C@H]1O[C@@H](n2ccc(=O)[nH]c2=O)[C@H](O)[C@@H]1O` it was 1.68%; in that of `O=C(N/N=C/c1sc(N2CCCCC2)nc1-c1cccs1)c1cccnc1`, 5.88%.
For `O=S1(=O)c2c(cccc2N2CCCCC2)O[C@H](COCc2ccccc2)CN1C1CC1`, the inhibition was 5.4%.
`CCOc1cc(/C=C(\C#N)c2nc(-c3cccs3)c(NC(C)=O)s2)ccc1O`: the inhibition is 37.7% (active).
In the case of `Cc1ccc(CN2CCCCC(NC(=O)C3CCCCC3)C2=O)cc1` (centres undefined) it was -0.58%; in that of `CN(C)Cc1cn(-c2ccc(-c3noc4c3C(=O)N(CC(=O)N3CCOCC3)CC4)cc2)nn1`, 4.11%; in that of `CSc1ccc(CN(C)CC(=O)NCc2ccc(F)cc2)cc1`, -7.36%.
Take `C[C@H]([C@@H](O)[C@@H](O)[C@@H](C)C(C)(C)C)[C@H]1CC[C@H]2C3CC[C@H]4C[C@H](OS(=O)(=O)O)[C@@H](OS(=O)(=O)O)C[C@]4(C)[C@H]3CC[C@]12C` (some centres undefined): the inhibition was 88.4% (active).
Then `Cc1ccc(N(CCC(=O)O)S(=O)(=O)c2cccc(C(F)(F)F)c2)cc1`, with 5.06%; and `COC(=O)[C@@]12CCCCC=C1N(CCc1ccc(Cl)cc1)C(=O)[C@H]2CC(=O)NCc1ccc(OC)c(OC)c1`, with 8.28%.
Then `CN1CCc2ccccc2C1Cc1ccccc1NC(=O)c1sc2ccccc2c1Cl` (centres undefined), with -0.7%; and `CCOC(=O)N1CCN(C(=O)C[C@H]2C[C@@]3(C(=O)OC)C(=C[C@H](C4CCCC4)O[C@@H]3C)N(Cc3ccccc3)C2=O)CC1`, with 1.98%.
Take `O=C(NN=Cc1ccco1)C(=O)Nc1ccc(Cl)c([N+](=O)[O-])c1`: the inhibition was 6.16%.
In the case of `CC1(C(=O)NS(=O)(=O)c2ccccc2)CCN1C(=O)C/C=C/c1ccccc1` (centres undefined) it was 7.12%; in that of `Cc1cc(C)cc(OCC(=O)Nc2cc(NC(=O)COc3cc(C)cc(C)c3)cc(C(=O)O)c2)c1`, 61.8% (active).
Then `COc1ccccc1C(=O)N1O[C@]23C=C[C@]14C[C@@H](O)CC[C@]4(C)C2CC[C@]1(C)[C@@H]([C@H](C)/C=C/[C@H](C)C(C)C)CC[C@H]13` (some centres undefined), with 4.71%; and `CCOC(=O)C1=CC[C@@H](c2ccccc2)N(S(=O)(=O)c2ccc(C)cc2)[C@H]1c1ccc(CC)cc1`, with 2.92%; and `COc1cccc(/C=N/Nc2ccc(S(=O)(=O)Nc3ccccc3C(=O)O)cc2[N+](=O)[O-])c1O`, with 93.8% (active).
Then `CC(C)[C@@H](C)/C=C/[C@@H](C)[C@H]1CC[C@@H]2[C@]1(C)CCC1[C@]23C=C[C@]2(C[C@@H](O)CC[C@]12C)N(c1ccc([N+](=O)[O-])cn1)O3` (some centres undefined), with 27.1%.
As for `Cc1noc(C)c1S(=O)(=O)NCCc1ccc(S(N)(=O)=O)cc1`, the inhibition is 2.53%.
In the case of `COc1cccc(NC(=O)c2ccccc2N(Cc2ccccc2)S(C)(=O)=O)c1` it was 4.73%.
